# Columns and labels:
# Conditions in all cases: Compound concentration 20.0 uM, Protein concentration 2.0 uM, Result type QC Liability
# [1] = molecular target: Tyrosine-protein kinase ABL1 (Homo sapiens) (UniProt P00519)
# [2] = molecular target: Cyclin-dependent kinase 2 (Homo sapiens) (UniProt P24941)
# [3] = molecular target: Casein kinase I isoform delta (Homo sapiens) (UniProt P48730)
# [4] = molecular target: Glycogen synthase kinase-3 beta (Homo sapiens) (UniProt P49841)
# [5] = molecular target: Mitogen-activated protein kinase 1 (Homo sapiens) (UniProt P28482)
# [6] = molecular target: T1, Aurora kinase A (Homo sapiens) (UniProt O14965)
# T1 sequence (whole entry): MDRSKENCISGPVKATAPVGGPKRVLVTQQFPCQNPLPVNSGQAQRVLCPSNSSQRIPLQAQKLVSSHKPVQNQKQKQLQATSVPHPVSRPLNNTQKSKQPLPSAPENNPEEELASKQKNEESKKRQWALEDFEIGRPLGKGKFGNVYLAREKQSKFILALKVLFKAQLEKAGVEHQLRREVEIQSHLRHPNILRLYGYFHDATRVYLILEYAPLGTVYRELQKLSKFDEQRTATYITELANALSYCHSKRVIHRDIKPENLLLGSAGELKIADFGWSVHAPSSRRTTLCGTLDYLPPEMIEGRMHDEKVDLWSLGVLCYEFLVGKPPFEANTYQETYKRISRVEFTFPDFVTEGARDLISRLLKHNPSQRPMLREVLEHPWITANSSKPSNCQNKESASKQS
# Tyrosine-protein kinase ABL1 (Homo sapiens), sequence (P00519 whole entry): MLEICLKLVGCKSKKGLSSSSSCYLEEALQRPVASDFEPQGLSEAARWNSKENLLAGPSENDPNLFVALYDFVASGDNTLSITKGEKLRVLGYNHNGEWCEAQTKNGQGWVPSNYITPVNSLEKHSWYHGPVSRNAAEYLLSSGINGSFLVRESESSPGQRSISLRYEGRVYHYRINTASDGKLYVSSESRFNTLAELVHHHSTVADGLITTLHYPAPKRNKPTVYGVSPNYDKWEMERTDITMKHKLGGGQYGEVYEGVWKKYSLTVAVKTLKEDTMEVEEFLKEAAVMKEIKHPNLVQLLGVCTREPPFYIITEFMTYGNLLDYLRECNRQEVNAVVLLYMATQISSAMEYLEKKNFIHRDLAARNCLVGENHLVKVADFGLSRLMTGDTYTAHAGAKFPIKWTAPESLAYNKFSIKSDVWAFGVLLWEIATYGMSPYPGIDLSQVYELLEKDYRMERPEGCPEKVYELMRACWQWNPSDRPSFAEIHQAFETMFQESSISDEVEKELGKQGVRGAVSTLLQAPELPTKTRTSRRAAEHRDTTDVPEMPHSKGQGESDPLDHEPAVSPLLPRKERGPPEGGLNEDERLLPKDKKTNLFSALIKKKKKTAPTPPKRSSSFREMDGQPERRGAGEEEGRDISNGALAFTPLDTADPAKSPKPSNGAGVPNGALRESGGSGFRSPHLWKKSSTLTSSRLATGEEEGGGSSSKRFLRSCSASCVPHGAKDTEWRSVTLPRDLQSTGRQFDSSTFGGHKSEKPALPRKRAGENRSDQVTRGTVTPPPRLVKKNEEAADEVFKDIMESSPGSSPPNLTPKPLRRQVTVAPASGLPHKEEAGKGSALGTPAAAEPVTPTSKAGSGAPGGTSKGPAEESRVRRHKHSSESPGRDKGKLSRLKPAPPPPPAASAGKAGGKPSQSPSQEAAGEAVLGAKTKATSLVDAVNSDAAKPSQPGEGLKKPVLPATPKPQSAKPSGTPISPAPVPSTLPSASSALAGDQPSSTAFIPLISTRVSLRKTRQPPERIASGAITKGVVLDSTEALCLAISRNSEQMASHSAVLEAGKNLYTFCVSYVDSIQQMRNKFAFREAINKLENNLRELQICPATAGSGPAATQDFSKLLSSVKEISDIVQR
# Mitogen-activated protein kinase 1 (Homo sapiens), sequence (P28482 whole entry): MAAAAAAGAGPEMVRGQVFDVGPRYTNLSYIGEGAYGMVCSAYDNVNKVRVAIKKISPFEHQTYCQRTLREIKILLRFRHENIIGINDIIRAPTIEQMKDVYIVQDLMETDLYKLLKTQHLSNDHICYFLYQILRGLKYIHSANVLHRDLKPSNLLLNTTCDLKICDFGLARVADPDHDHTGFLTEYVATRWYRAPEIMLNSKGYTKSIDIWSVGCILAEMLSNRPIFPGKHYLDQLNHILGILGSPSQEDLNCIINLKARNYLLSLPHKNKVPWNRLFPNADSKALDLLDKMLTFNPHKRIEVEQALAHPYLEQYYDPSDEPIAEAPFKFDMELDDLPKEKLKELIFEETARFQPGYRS
# Glycogen synthase kinase-3 beta (Homo sapiens), sequence (P49841 whole entry, looked up): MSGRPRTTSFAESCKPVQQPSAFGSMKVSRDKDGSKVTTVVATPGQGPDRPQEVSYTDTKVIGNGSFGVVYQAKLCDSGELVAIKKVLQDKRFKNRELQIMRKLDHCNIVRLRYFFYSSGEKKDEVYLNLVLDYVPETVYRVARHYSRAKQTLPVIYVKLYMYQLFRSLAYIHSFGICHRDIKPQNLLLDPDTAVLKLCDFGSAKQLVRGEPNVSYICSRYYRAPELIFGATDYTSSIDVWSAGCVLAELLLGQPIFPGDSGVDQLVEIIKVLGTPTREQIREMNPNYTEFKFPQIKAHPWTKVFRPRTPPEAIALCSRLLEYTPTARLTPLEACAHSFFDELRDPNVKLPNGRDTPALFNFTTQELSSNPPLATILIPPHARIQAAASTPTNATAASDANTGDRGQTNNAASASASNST
# Casein kinase I isoform delta (Homo sapiens), sequence (P48730 whole entry, looked up, canonical isoform): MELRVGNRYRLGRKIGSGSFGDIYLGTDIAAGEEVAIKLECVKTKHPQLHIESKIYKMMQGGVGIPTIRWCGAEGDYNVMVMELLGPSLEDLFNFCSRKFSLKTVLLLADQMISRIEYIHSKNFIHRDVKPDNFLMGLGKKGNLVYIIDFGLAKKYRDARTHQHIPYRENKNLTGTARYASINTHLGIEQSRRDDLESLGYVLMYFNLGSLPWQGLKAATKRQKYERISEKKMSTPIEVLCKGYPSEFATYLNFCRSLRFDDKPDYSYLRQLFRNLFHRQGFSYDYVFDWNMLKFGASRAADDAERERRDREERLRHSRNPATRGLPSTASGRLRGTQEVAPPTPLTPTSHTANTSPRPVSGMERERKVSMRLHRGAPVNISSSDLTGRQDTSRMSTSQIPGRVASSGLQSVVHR
Structure (SMILES),ΔTm [1] [°C],ΔTm [2] [°C],ΔTm [3] [°C],ΔTm [4] [°C],ΔTm [5] [°C],ΔTm [6] [°C]
O=C(CNC(=O)c1ccc(-c2ccccc2)cc1)NC1CCCc2ccccc21 (configuration not stated),0.75,-0.06,-1.78,-2.76,0.17,-1.46
CC(C)c1nc2c(c3c1[C@H](c1ccc(C(F)(F)F)cc1)OC31CCOCC1)[C@H](O)CC(C)(C)C2,-0.1,-0.68,-0.53,-1.62,-0.14,-0.26
CN1CCN(c2ccc(Nc3ncc4cc5n(c4n3)C3(CCCCC3)CNC5=O)nc2)CC1,0.17,0,-0.03,0.02,0.18,0.38
CC(C)(C)C(=O)NCc1ccc(Cl)c(C(=O)Nc2ncc[nH]2)c1,0.08,0.44,-0.14,0.45,-0.01,-0.18
Cc1cc(-c2ccnc(Nc3cnn(C)c3)n2)ccc1CNC(=O)N1CC(OC(C)C)C1,6.49,1.31,0.77,0.38,0.39,8.06
O=C(Nc1cc2cc[nH]c(=O)c2cc1Cl)[C@H]1CNC[C@@H]1c1cccnc1,0.03,0.53,0.29,-0.6,0.49,-0.12
Cc1cccc(CC(=O)N2CCc3c2ccc(-c2cn(C)c4ncnc(N)c24)c3F)n1,2.48,0.14,0.49,-0.92,0.15,0.37
Cc1nn(C)c(COc2ccc(N3CCN(S(=O)(=O)N(C)C)CC3)cc2)c1-c1cccc2c(CCCOc3cccc4ccccc34)c(C(=O)O)n(CCN3CCOCC3)c12,0.04,0.39,-0.73,0,-0.31,0.6
Oc1c(CN2CCCC2)cc(COCc2ccccc2)c2cccnc12,0.07,0.07,1.22,-0.76,0.33,-1.78
Cc1cn(CCN2CCN(c3ccccc3-c3cc(C#N)cc(C(=O)NCCCN4CCCC4)c3)CC2)c2ccccc12,0.13,0.91,-2.16,-0.98,0.52,-0.16
N[C@@H]1CCCN(c2c(/C=C3\SC(=O)NC3=O)cccc2-c2ccccc2)C1,-0.18,2.37,0.88,3.72,0.64,-0.48
CCOC(=O)c1cc2cc(-c3cc(C(=O)NCc4ccc(C(=O)O)cc4)nn3C)ccc2[nH]1,0.13,-0.6,0.53,0.78,-0.1,1.73
CC(C)(C)c1cc(NC(=O)c2csc(Nc3ccc(Cl)cc3)n2)no1,-0.19,0.91,1.05,-2.8,-3.27,1.67
COC(=O)c1ccc2c(c1)NC(=O)/C2=C(\Nc1ccc(-c2nccn2C)cc1)c1ccccc1,3.43,0.27,-0.5,1.96,-6.31,-1.46
Cc1ccc(C(=O)Nc2cc(N3CCN(C)CC3)cc(C(F)(F)F)c2)cc1-n1cc(-c2cnn(C)c2C)nn1,12.9,0.76,1.19,-0.67,0.45,0.76
CCS(=O)(=O)Nc1cccc(Oc2cc(F)cc(Nc3ccc(I)cc3F)c2NS(=O)(=O)C2CC2)c1,1.05,0.19,0.44,2.25,-1.88,0.23
Cc1cccc(-c2[nH]c(CNc3ccccc3F)nc2-c2ccc3ncnn3c2)n1,3.23,0.92,1.1,-0.02,0.92,0.8

Structure (SMILES),ΔTm [1] [°C],ΔTm [2] [°C],ΔTm [3] [°C],ΔTm [4] [°C],ΔTm [5] [°C],ΔTm [6] [°C]
O=C(Nc1ccc(-n2nc(-c3cccnc3)cc2C(F)(F)F)cn1)c1ccc(-c2ccccc2)c(F)c1,-0.47,-0.05,-0.18,-0.91,0.06,0.04
Cc1ccc(NC(=O)c2ccc3c(c2)OCCO3)cc1NC(=O)c1ccc2nc(OCCN3CCCC3)ccc2c1,2.56,1.06,1.91,0.36,0.33,-0.43
Nc1nccc(-c2c(-c3ccc(F)cc3)ncn2C2CCCCC2)n1,2.76,-0.08,8.08,2.6,0.33,-0.66
CN1CCc2cc(Nc3ncc(C(F)(F)F)c(NCc4cc[nH]n4)n3)ccc2C1,5.79,7.99,2.14,6.33,1.88,11.3
CC(C)c1cnn2c(NCc3ccccc3)cc(NCCCCCCN)nc12,-0.02,1.03,2.94,-0.56,0.38,-1.2
CN1C(=O)[C@@H](NC(=O)c2cc(Cc3ccccc3)on2)COc2ccccc21,-2.16,-0.24,-4.18,-4.43,-1.79,-1.24
CC(=O)N1CCN([C@H]2CCC[C@@H](NC(=O)c3cc4c(F)ccc(C)c4[nH]3)C2)CC1,0.29,0.89,0.05,-0.56,0.42,-0.61
COc1ccccc1S(=O)(=O)Nc1ccc2c(c1)CN(C)C(=O)N2,0.09,1.13,0.79,-0.57,0.21,-0.1
O=C(O)C[C@H]1CC[C@H](c2ccc(NC(=O)c3nnc(Nc4ccc(F)c(F)c4)o3)cc2)CC1,-0.04,0.24,-0.9,-0.67,-2.59,0.92
Cc1cc(NC(=O)c2cccc(NC(=O)/C=C/CN(C)C)c2)ccc1Nc1nccc(-c2cccnc2)n1,3.79,1.64,4.02,6.68,1.52,5.38
Fc1cccc(-n2cnc3c(NCc4nc5c(F)c(F)ccc5[nH]4)nc(N4CCOCC4)nc32)c1,1.99,0.74,3.88,1.83,0.22,0.74
CC[C@H](NC(=O)[C@H](C)NC)C(=O)N1C[C@@H](O)C[C@H]1Cc1c(-c2[nH]c3cc(F)ccc3c2C[C@@H]2C[C@H](O)CN2C(=O)[C@H](CC)NC(=O)[C@H](C)NC)[nH]c2cc(F)ccc12,0.09,0.28,1.26,-0.88,0.38,-1.51
COc1ccc(C(F)(F)F)cc1NC(=O)Nc1ccc(Oc2cc(C)nc(N)n2)c2ccccc12,5.29,1.11,0.31,1.99,0.06,-0.77
Cc1nc2c(cc1F)c(-c1nnc3c(n1)NC(=O)C3(C)C)nn2Cc1cccc(F)c1F,0.8,0.74,0.12,-0.14,0.44,-0.06
Cc1cc2c(-c3ccco3)cnc(N[C@@H]3CCN(C)C[C@H]3C(=O)NC3CCCCC3)c2[nH]c1=O,0.07,0.91,-0.09,-0.51,0.54,0.79
CC[C@@H]1C(=O)N(C)c2cnc(Nc3ccc(C(=O)NC4CCN(C)CC4)cc3OC)nc2N1C1CCCC1,1.51,0.58,,0.02,0.15,-0.18
